# Screens deposited in PubChem by National Center for Advancing Translational Sciences (NCATS).
# D1 ag = activates the human D1 dopamine receptor. P21728. activation, % at 2 µM. hit rate 1% among 360,000. HEK293 T-REx D1 cells, calcium flux, agonist mode; in the data active = activation above about 30%; also: 0% is about no effect
#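 Inducible HEK293 T-REx D1 cells, force-coupled to calcium signalling, were plated at 4000 cells/well with tetracycline and held overnight at 30 C. After no-wash calcium dye loading, compound-evoked calcium rise over 180 s flagged agonists.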
# D1 antagonist = antagonists of human D1 dopamine receptor; HEK293 TREx D1 cells, calcium flux, dopamine EC80; active compounds read low; activity change, negative = inhibition, % at 10 µM; hit rate 3.2% among 360,000; in the data active = activity change below about -30%; also: % is scaled to controls: 0 for no effect and ±100 for the full control effect
#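 HEK293 T-REx cells expressing inducible, force-coupled D1 receptor; no-wash Ca dye, 30–90 min RT. Cmpd → 180 s read at 1 Hz → EC80 DA → 180 s read.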
# D1 potentiator = enhances dopamine response at the human D1 receptor; potentiation, % at 10 µM; P21728; HEK293 TREx D1 cells, calcium flux, dopamine EC20 potentiation; hit rate 0.036% among 360,000; in the data active = potentiation above about 30%; also: 0% is about no effect
# DRD3 antagonist = antagonists of human D3 dopamine receptor. hit rate 2.5% among 360,000. P35462. AID 652054. D3R cells, DiscoveRx beta-arrestin luminescence, antagonist mode; active compounds read low. max response, negative = inhibition, %; in the data active = max response below about -50%; inconclusive = no clear call, values can overlap the other calls; also: % is scaled to controls: 0 for no effect and ±100 for the full control effect
#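 Cells plated overnight at 1500 cells/well, then exposed to library compounds with dopamine controls for 90 minutes at 37 degrees C. DiscoveRx reagent added for 30–60 minutes at room temperature; luminescence read, quantitative HTS format.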
# ERG Ets-DNA blk = ERG Ets/DNA interaction inhibition. fluorescence polarization, His-ERG Ets domain / labelled DNA. Potency, µM (top dose mostly 76.9 µM), without a hit: top-dose FP activity, negative = inhibition, most hits filed as inhibitors. AID 624246. hit rate 0.028% among 370,000; active = well fitted inhibition curve with a large enough effect in the polarisation, with a control signal flat; inconclusive = small, poorly fitted or top-dose-only effect, or effect the other way, or a change in a side signal; inactive = no such curve, though single readings can be large or run the other way; the % refers to the polarisation;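 also: polarization taken with two DNA probes labelled with fluorescein and Texas red; potency is read from the fitted curve at half-maximal effect; % of control where 0% means no effect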
# Target sequence (P11308 whole entry, looked up, the tested form may be a part): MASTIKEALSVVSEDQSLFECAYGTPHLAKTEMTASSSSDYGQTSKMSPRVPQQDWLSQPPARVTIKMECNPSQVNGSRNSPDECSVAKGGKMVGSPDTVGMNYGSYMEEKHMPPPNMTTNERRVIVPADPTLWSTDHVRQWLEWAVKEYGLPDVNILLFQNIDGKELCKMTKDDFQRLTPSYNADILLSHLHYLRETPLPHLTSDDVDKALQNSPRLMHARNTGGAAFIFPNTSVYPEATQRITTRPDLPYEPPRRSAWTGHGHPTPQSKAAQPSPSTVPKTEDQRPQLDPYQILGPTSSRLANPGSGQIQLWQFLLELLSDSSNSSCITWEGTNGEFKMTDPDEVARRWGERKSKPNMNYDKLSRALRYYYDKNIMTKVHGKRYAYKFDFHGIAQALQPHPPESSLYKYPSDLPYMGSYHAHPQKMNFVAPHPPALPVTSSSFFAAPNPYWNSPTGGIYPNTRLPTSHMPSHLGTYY
#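 His-tagged ERG Ets domain (1 uM in the protein solution; 300mM KCl, 50mM Tris-HCl, 1mM EDTA, 1mM DTT, pH 7.5) received compound, then a probe mix of 5 nM fluorescein-DNA and 100nM Texas-615-DNA. Fluorescence polarization was read for both dyes.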
# DRD3 agonist = activates the human D3 dopamine receptor | D3R DiscoveRx beta-arrestin cells, luminescence, 90 min | max activation, % | hit rate 0.58% among 410,000; in the data active = max activation above about 30%; also: 0% is about no effect
#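 Agonist-mode cell screen: cells plated at 1500/well and incubated overnight at 37 °C, then exposed to library compounds for 90 min at 37 °C. Detection reagent was added for 30–60 min at room temperature, and luminescence was read.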
# Active calls of the source: *; u = inconclusive; x = no result given; [ ] = remark or other dose. In the library only some 6.1% were active in any assay of this set; here they are far more common.
SMILES,D1 ag,D1 antagonist,D1 potentiator,DRD3 antagonist,ERG Ets-DNA blk,DRD3 agonist
O=[N+]([O-])c1cc(-c2ncccn2)c([N+](=O)[O-])s1,1,-14,-6,-104*,8%,-19
Cc1c(NC(=O)CSc2nnnn2-c2ccc(F)cc2)c(=O)n(-c2ccccc2)n1C,2,-27,-2,-2,8%,-1
C=CCNC(=O)c1ccc(CN(c2ccc(OCC)cc2)S(=O)(=O)c2ccc(C)cc2)cc1,3,-6,3,16,2%,-9
CCOc1ccc(-n2c(C)nc3cc(C(=O)NCc4ccc(C)cc4)ccc32)cc1,0,10,-3,x,-3%,-8
Cc1nnc(N2CCN(Cc3ccccc3)CC2)[nH]c1=O,4,4,-1,-54*,12%,-11
O=C(NC(=S)Nc1ccc(N2CCOCC2)c(Cl)c1)c1sc2ccccc2c1Cl,2,-31*,8,-20,1%,-12
CCN(CC)c1nc(N)c2c(N)nc3c(c2c1C#N)CC(c1ccccc1)O3 (stereo unspecified),1,13,-1,-29,-1%,-38
CC(C)CCNC(=O)Cn1c2c(c(-c3ccccc3Cl)cc1=O)CCC2,7,6,3,-13,1%,-3
CC(c1ccccc1)n1c(S(=O)(=O)O)nc2ccccc21 (stereo unspecified),2,11,-2,-4,5%,-3
O=C(NC(=S)Nc1cccc2ncccc12)c1ccccc1,10,6,-2,-28,0%,2
COc1ccc(NC(=O)N(C)C[C@H]2Oc3ccc(NS(=O)(=O)c4c(C)noc4C)cc3C(=O)N([C@H](C)CO)C[C@@H]2C)cc1,x,x,x,-11,-1%,0
O=C(/C=C/c1cccs1)Nc1nc(-c2ccccc2)cs1,1,-36*,-10,34,0%,-18
COc1ccc(C(OCC(O)CNCCc2ccccc2)c2ccc(OC)cc2)cc1 (stereo unspecified),96*,-30*,-10,-58*,-2%,-34
CC(C)C(=O)Nc1cccc(NC(=S)NC(=O)c2ccc(Cl)cc2)c1,9,-8,-7,-19,6%,-14
O=C(CNC(=S)N(Cc1ccccc1)Cc1ccccc1F)NCc1ccccc1,2,11,10,-4,18%,-11
Cc1cc(Cl)ccc1OCCCC(=O)OCC(=O)c1c(N)n(C)c(=O)n(C)c1=O,3,3,2,2,4%,0
COc1ccc(S(=O)(=O)NC2CC(=O)N(c3ccccc3)C2)cc1C (stereo unspecified),4,-54*,0,1,-4%,-11
CC1CCc2nc(NC(=O)COc3ccc(C(C)(C)C)cc3)sc2C1 (stereo unspecified),2,8,2,x,8%,4
CCN1CCN(c2oc(COc3ccc(-c4ccccc4)cc3)nc2C#N)CC1,19,-8,-2,-80*,11%,-20
Brc1ccc(-c2ccc(CNCc3ccccn3)o2)cc1,3,3,-4,-74*,13%,-20
CCOC(=O)C1CCCCN1Cc1cc(OC)ccc1OC (stereo unspecified),2,-4,4,-26,x,2
O=C(CN1CCC(n2nnc3ccccc32)CC1)Nc1ccc2c(c1)CCC2,3,0,-2,-65*,1%,-7
Cc1ccc(C)c(OCC(O)CN2CCC(CN3C(=O)c4cccc5cccc(c45)C3=O)CC2)c1 (stereo unspecified),9,-5,-8,u,1%,-9
COc1cc(NC(=O)c2ccc(F)cc2)c(OC)cc1NC(=O)CN1CCCCC1,1,-2,-2,10,3%,1
NC(=O)c1cc(S(=O)(=O)Nc2cccc(F)c2)co1,1,-46*,3,4,0%,6
SMILES,D1 ag,D1 antagonist,D1 potentiator,DRD3 antagonist,ERG Ets-DNA blk,DRD3 agonist
Cc1cc(-n2c(SCc3ccccc3F)nc3[nH]ncc3c2=O)ccc1Cl,3,2,-6,x,-6%,10
Cc1nn(-c2ccccc2)c2[nH]c(=O)c(CNCC3CCCO3)cc12 (stereo unspecified),1,5,-4,-82*,-4%,-8
Cc1cc(-c2nn3c(-c4ccccc4)nnc3s2)c2ccccc2n1,-1,-33*,-6,10,1%,0
C(=C\c1nccc2c1[nH]c1ccccc12)/c1ccccc1,0,-37*,7,-5,1%,0
Cc1c(/C=N/NC(=O)c2ccc3c(c2)OCO3)cnn1C,2,5,-2,5,-11%,-1
O=C(CSc1nnc(C2CC2)n1C1CC1)c1ccc(Br)s1,x,x,x,-65*,8%,0
CCOC(=O)N1CCC(NCCNC(=O)c2ccccc2)CC1,2,-6,-8,-73*,3%,-2
O=C(NC(=S)NNC(=O)c1cccs1)c1ccccc1,24,-9,-6,-11,21%,1
O=C(CCCCn1c(=O)c2ccccc2n(CC(=O)NC2CCCC2)c1=O)NC1CCCC1,0,-39*,-1,-16,-8%,-1
O=S(=O)(c1ccccc1)N1CCSC1c1ccco1 (stereo unspecified),2,-44*,-5,3,9%,3
COc1ccc(-c2ccc(C#N)c(SCC(=O)NCc3ccco3)n2)cc1OC,1,-15,5,-5,2%,2
COc1ccc(Br)cc1CN(C)C(=O)c1cc(Cl)c2c(c1)OCCO2,5,-14,-5,-7,4%,-8
CCOC(=O)C1CCN(c2ccccc2CN2CCN(c3ccccc3OCC)CC2)CC1,1,-19,-13,-75*,-9%,-11
CCOC(=O)C1CCN(CCC(=O)Nc2cccc(Cl)c2)CC1,13,10,3,-56*,-7%,-5
O=C(Nc1cccc2ccccc12)NC1Cc2ccccc2C1,1,-8,-2,0,4%[15.4 µM],13
Cc1cc(C)nc(SCC(=O)Nc2cccc(S(=O)(=O)N(C)C)c2)n1,7,-30*,-14,17,0%,3
C=CCn1c(SCC(=O)N2CCCCCC2)nc2ccccc2c1=O,1,-32*,-4,7,0%,8
COc1ccc(C(C)(C)C)cc1NC(=O)c1cncc(Br)c1,0,-11,5,0,0%,5
Cc1c(OCC(=O)NCc2ccccn2)ccc2c(-c3ccccc3)cc(=O)oc12,0,5,-2,9,-3%,-4
O=C(O)CCCCCCNC(=O)c1cncc(O)c1,0,-12,-2,4,-8%,0
